The record followed here is PMC4336329 (PLoS ONE, 2015).

Screen size: about 310,000 compounds; about 2,200 (0.71%) showed an effect of 50% or more. Effects have a minus sign here. What follows is part of a selection rich in strong results, with near analogues and random picks from the rest.

The assay deals with human ether-à-go-go-related gene (hERG) potassium channel (human, UniProt Q12809). Nature of the assay: primary screen, population patch clamp on CHO cells stably expressing hERG; higher = less effect of the substance. How it is done: Briefly, Chinese hamster ovary (CHO) cells stably expressing the hERG channel were dislodged from tissue culture flasks and dispensed into PPC plates. […] During the recording, background leak currents were estimated by a 100 ms step to -80 mV from an initial holding potential of -70 mV and subtracted from the subsequent current measurement. The campaign was conducted in two phases using slight differences in recording protocol. In the first phase, the initial voltage pulse used a 100 ms step to -30 mV from a holding potential of -70 mV, a 2 s conditioning step to +25 mV, and a 2 s test step to -30 mV. During the second phase of the screen, the potential during the conditioning step was raised to +45 mV. In both phases of the campaign, a secondary voltage pulse was applied using the same parameters as the second phase initial pulse. The initial and secondary pulses were applied in the absence of compound, and upon application of 1 μM and 10 μM test concentrations. Small molecule effects on hERG current density were quantified by […].
Chain of human ether-à-go-go-related gene (hERG) potassium channel (Q12809 whole entry, looked up): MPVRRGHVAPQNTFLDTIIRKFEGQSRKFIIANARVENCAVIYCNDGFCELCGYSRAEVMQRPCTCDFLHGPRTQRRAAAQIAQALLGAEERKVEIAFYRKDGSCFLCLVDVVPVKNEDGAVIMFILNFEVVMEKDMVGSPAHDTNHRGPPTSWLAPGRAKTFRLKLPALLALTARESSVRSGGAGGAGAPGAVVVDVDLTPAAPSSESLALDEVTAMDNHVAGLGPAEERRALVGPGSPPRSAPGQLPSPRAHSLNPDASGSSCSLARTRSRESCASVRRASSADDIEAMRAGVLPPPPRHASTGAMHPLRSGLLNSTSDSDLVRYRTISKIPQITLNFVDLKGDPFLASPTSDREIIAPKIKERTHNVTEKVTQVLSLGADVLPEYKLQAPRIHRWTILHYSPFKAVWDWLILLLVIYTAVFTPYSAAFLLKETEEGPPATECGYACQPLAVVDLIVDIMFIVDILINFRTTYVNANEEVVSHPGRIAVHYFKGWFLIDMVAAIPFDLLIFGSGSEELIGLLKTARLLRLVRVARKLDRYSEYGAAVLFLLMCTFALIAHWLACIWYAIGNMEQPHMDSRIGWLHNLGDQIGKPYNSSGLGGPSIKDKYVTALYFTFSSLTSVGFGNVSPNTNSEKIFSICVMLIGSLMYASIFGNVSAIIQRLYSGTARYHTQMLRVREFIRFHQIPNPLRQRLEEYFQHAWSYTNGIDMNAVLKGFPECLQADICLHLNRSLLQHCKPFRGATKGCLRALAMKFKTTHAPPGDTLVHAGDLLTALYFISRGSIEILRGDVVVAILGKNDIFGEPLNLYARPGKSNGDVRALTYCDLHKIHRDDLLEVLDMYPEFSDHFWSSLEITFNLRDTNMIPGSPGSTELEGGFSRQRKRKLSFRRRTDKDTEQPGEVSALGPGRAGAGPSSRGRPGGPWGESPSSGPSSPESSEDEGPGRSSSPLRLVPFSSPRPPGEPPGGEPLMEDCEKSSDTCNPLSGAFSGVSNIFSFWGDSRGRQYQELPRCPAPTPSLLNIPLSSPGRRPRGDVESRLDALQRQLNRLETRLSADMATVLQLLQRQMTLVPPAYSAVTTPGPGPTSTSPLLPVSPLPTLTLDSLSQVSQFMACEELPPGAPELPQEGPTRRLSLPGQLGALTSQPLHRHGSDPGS
Regarding `CCN1C(=O)C2(C(C(=O)c3ccc(C)o3)=C(O)C(=O)N2CCCN(C)C)c2ccccc21` (stereo not shown), the “hERG current change (%, negative = inhibition) at 1uM” value is on record as 14%.

As to `CC1C(=O)C(C)C(c2ccc([N+](=O)[O-])cc2)NC1c1ccc([N+](=O)[O-])cc1` (stereo not shown), the “hERG current change (%, negative = inhibition) at 1uM” value amounted to -4.32%.

With `CCOc1ccc(CNC(=O)C2CCCN(c3nnc(C)c4c(C)n(-c5ccccc5)nc34)C2)cc1` (stereo not shown), the “hERG current change (%, negative = inhibition) at 1uM” value is 8.87%.

With `CCOC(=O)N1CCC(N2CCCC(C(=O)c3cc(F)ccc3OC)C2)CC1` (stereo not shown), the “hERG current change (%, negative = inhibition) at 1uM” value is given as -52.2%.

For the compound `CCc1nnc(NC(=O)CN2CCN(C(=O)c3ccccc3)CC2)s1`, the “hERG current change (%, negative = inhibition) at 1uM” value turned out to be 10.9%.

As for `COC(=O)c1ccc(N2CCCCC2)c(NS(=O)(=O)c2ccc(C)cc2)c1`, the “hERG current change (%, negative = inhibition) at 1uM” value is 12.6%.

For the compound `Cn1c(-[n+]2c(-c3ccccc3)cc(-c3ccccc3)cc2-c2ccccc2)nc2c([N+](=O)[O-])cccc21.[I-]`, the “hERG current change (%, negative = inhibition) at 1uM” value is recorded as -6.1%.

Consider `CCCN1CCN(C(=O)c2oc3c(Cl)cccc3c2C)CC1`, for which the “hERG current change (%, negative = inhibition) at 1uM” value turned out to be -0.0965%.

For the compound `CCN1CCN(c2cc(C)c3cc(NC(=S)N(CC)CC)ccc3n2)CC1`, the “hERG current change (%, negative = inhibition) at 1uM” value is reported as -8.83%.

In the case of `COc1ccc(CNC(=O)CSc2nnc3c(n2)[nH]c2ccc(OC)cc23)cc1`, the “hERG current change (%, negative = inhibition) at 1uM” value is 11.1%.

Consider `O=C(COc1ccc2ccccc2c1)N1CCN(C2CCN(Cc3ccccc3)CC2)CC1`, for which the “hERG current change (%, negative = inhibition) at 1uM” value is -69.6%.

With `COc1ccc(CNS(=O)(=O)c2ccc(-n3cnnn3)c(OC)c2)cc1`, the “hERG current change (%, negative = inhibition) at 1uM” value was -2.65%.

As for `O=[N+]([O-])c1ccc(N2CCN(CC3CCCCC3)CC2)cc1`, the “hERG current change (%, negative = inhibition) at 1uM” value came out at -23%.

On to `Cc1cc(N2CCN(S(=O)(=O)c3ccc(Cl)cc3)CC2)c2ccccc2n1`, for which the “hERG current change (%, negative = inhibition) at 1uM” value is listed as -80.8%.

Consider `CCN1CCN(C(=O)/C=C/c2ccc(C)cc2)CC1`, for which the “hERG current change (%, negative = inhibition) at 1uM” value worked out at 4.54%.

Turning to `CCc1ccc(/C=C(/C#N)C(N)=S)s1`, the “hERG current change (%, negative = inhibition) at 1uM” value amounted to 15%.

As to `CC(=O)c1ccc(OCCCC(=O)Nc2cccc(S(=O)(=O)N3CCCCC3)c2)cc1`, the “hERG current change (%, negative = inhibition) at 1uM” value is on record as -3.68%.

Consider `CN1C(=O)[C@@H]2[C@H](C1=O)[C@@H]1C(=O)Nc3ccccc3C(=O)N1[C@@H]2c1ccc(Br)cc1`, for which the “hERG current change (%, negative = inhibition) at 1uM” value is on record as -16.7%.

Turning to `COc1ccc(NC(=O)c2ccc(S(=O)(=O)N3CCCC3)cc2)cc1OC`, the “hERG current change (%, negative = inhibition) at 1uM” value is given as -102%.

With `CCCS(=O)(=O)c1c(S(=O)(=O)CCC)c2cnccn2c1C(=O)c1ccc(CC)cc1`, the “hERG current change (%, negative = inhibition) at 1uM” value was found to be 0.628%.

With `CCOC(=O)C(Cc1c(F)cccc1F)(NC(C)=O)C(=O)OCC`, the “hERG current change (%, negative = inhibition) at 1uM” value was 8.71%.

Consider `CCOc1ccc2c(c1)sc(N)[n+]2Cc1cc(C)cc2cccnc12.[Br-]`, for which the “hERG current change (%, negative = inhibition) at 1uM” value was -56.2%.

Consider `COc1ccc2nc(C)cc(N3CCN(c4ccccc4)CC3)c2c1`, for which the “hERG current change (%, negative = inhibition) at 1uM” value is recorded as -29%.

Regarding `OCC1(CCc2ccccc2)CCCN(CCCC(F)(F)F)C1` (stereo not shown), the “hERG current change (%, negative = inhibition) at 1uM” value worked out at -13.2%.

`Cc1cc(NC(=O)c2ccc3c(c2)C(=O)N(C)C3=O)no1`: the “hERG current change (%, negative = inhibition) at 1uM” value worked out at 16.4%.

As to `O=C1c2ccccc2-c2nc3ncnn3c(-c3ccccc3Cl)c21`, the “hERG current change (%, negative = inhibition) at 1uM” value is reported as 5.18%.

`CN1CCCN(CC(O)COCc2cccs2)CC1` (stereo not shown): the “hERG current change (%, negative = inhibition) at 1uM” value is given as 5.43%.

`Cc1ccc(NS(=O)(=O)c2cc(NC(=O)c3cc4c(s3)CCCC4)ccc2C)c(C)c1`: the “hERG current change (%, negative = inhibition) at 1uM” value is 7.78%.

As to `CCOC(=O)C1CCCN(Cc2nc(N)nc(Nc3ccccc3)n2)C1` (stereo not shown), the “hERG current change (%, negative = inhibition) at 1uM” value is -18.6%.

As to `Cc1ccnc(NS(=O)(=O)c2cccs2)c1`, the “hERG current change (%, negative = inhibition) at 1uM” value was 12.9%.

Regarding `CCCCCCCCC[n+]1cccc2c3ccccc3ccc21.[Br-]`, the “hERG current change (%, negative = inhibition) at 1uM” value is listed as -91.7%.

As for `CCCCN1C(=O)NC(=O)/C(=C/c2cnc(SC)nc2)C1=O`, the “hERG current change (%, negative = inhibition) at 1uM” value is reported as 7.6%.

Turning to `COc1ccc(OCC(O)CN2CCN(CC(O)COc3ccc(OC)cc3)CC2)cc1` (stereo not shown), the “hERG current change (%, negative = inhibition) at 1uM” value was determined as 3.29%.

Turning to `O=C(c1nc2ccccn2c1CN1CCN(c2ccccc2O)CC1)N1CCCC1`, the “hERG current change (%, negative = inhibition) at 1uM” value is on record as 26%.

`Cc1c(CCC(=O)NC2CC2)c(=O)oc2c(C)c(O)ccc12`: the “hERG current change (%, negative = inhibition) at 1uM” value turned out to be 22.9%.

As to `Cc1ccc(S(=O)(=O)N(CC(O)CN2CCCCC2)c2ccccc2)cc1.Cl` (stereo not shown), the “hERG current change (%, negative = inhibition) at 1uM” value is given as -60.5%.

Regarding `O=C(Nc1nnc(-c2cccnc2)o1)c1cccc(Cl)c1`, the “hERG current change (%, negative = inhibition) at 1uM” value is recorded as 3.43%.

`Cc1occc1-c1nnc(SCC(=O)NC2CCCC2)n1-c1ccccc1`: the “hERG current change (%, negative = inhibition) at 1uM” value is recorded as 0.492%.

For the compound `O=CN1CCCN(C(=O)CC2C(=O)NCCN2Cc2cccc(Oc3ccccc3)c2)CC1` (stereo not shown), the “hERG current change (%, negative = inhibition) at 1uM” value amounted to -14.6%.

Take `COc1ccccc1C(=O)Nc1ccnn1C1CCN(Cc2ccn[nH]2)CC1`: the “hERG current change (%, negative = inhibition) at 1uM” value is 1.62%.

Turning to `COc1cc(NC(=O)c2sc3nc(C)nc(N4CCOCC4)c3c2C)cc(OC)c1OC`, the “hERG current change (%, negative = inhibition) at 1uM” value is recorded as 30.1%.

For the compound `O=C(OCC(=O)N1CCOCC1)c1ccccc1O`, the “hERG current change (%, negative = inhibition) at 1uM” value was 13.6%.

With `CCCCN(CC)CCCNC(=O)c1cn(-c2ccc(OC)cc2)c(=O)c2ccccc12`, the “hERG current change (%, negative = inhibition) at 1uM” value is -7.85%.
